Experimental data as given in PubChem BioAssay AID2017 (National Center for Advancing Translational Sciences (NCATS), 2009).
Inconclusive results are not listed. Activity calls are given as the source filed them. Calls follow the shape of the dose curve; as a rule, active = well fitted curve in the direction sought with a large enough effect; inconclusive = small, poorly fitted or top-dose-only effect, or another doubt; inactive = no such curve, though single readings can be large or run the other way.

System: 4-diphosphocytidyl-2-C-methyl-D-erythritol kinase IspE (bacterial, species not stated)
Test: Confirmatory Assay for Inhibitors of Human Galactokinase (GALK): CDP-Me assay counterscreen
Text: NIH Molecular Libraries Probe Production Centers Network [MLPCN] NIH Chemical Genomics Center [NCGC] MLPCN Grant: R03 MH085689-01 Assay Submitter (PI): Kent Lai (University of Utah School of Medicine, 50 N Mario Capecchi Drive, Salt Lake City, UT 84132) NCGC Assay Overview The GHMP kinase family is a unique class of important enzymes that plays an essential role in many metabolic processes. It contains more than 170 protein members among which are the galactokinase (GALK) and the CMK enzymes. GALK plays a crucial role in galactose processing and is a potential therapeutic target for Classic Galactosemia (OMIM: 230400). CMK is involved for the non-mevalonate synthesis of isoprenoids precursors and natural products like sterols or ubiquinones which are important to many biological functions. […]
NCGC Assay Protocol Summary: Three uL/well of substrate solution (15 uM ATP, 30 uM CDP-ME, 20 mM HEPES pH8.0, 5 mM MgCl2, 40 mM KCl, 1 mM DTT, 0.01% BSA final concentration) was dispensed into 1536-well, assay plates (Greiner, solid white medium-binding plates) with Aurora Discovery BioRAPTR Flying Reagent Dispenser (FRD; Beckton-Dickenson). […] After 1 min, luminescence was detected with the ViewLux plate reader (Perkin Elmer, Waltham, MA) using a 1 sec exposure time and 2x binning settings.

SMILES	outcome
O=C1NC(=S)N(Cc2ccco2)C(=O)/C1=C\c1cccs1	inactive
COCCCn1c(N)c(C(=O)NCc2ccco2)c2nc3ccccc3nc21	inactive
